What was measured:
Assay in all cases: yeast three-hybrid, YBZ-1, SC-Leu-His + 0.5 mM 3-AT, 4 days
Details in all cases: tags: N-Gal4 AD-HA kept; label: inside an RPR1-promoter hybrid RNA with tandem MS2 sites; ssRNA
PUM1 PUF domain R5-HRR = PUM1 PUF domain R5-HRR (Homo sapiens, UniProt Q14671 828-1176, C1007H;Q1011R)
In short: (§1)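 Repeat regions from input (SC-Leu) and selection (SC-Leu-His + 0.5 mM 3-AT) plates were PCR-amplified and Illumina-sequenced after four days of growth. The cells were strain YBZ-1 with a LexA–MS2 coat fusion and a HIS3 reporter, co-expressing Pumilio-1 PUF domain libraries and matching RNA elements from a centromeric plasmid. The interaction score is the log change in variant frequency from input to selection, taken in log2 with a pseudocount of 1 for absent variants.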

PUM1 PUF domain R5-KRV = PUM1 PUF domain R5-KRV (Homo sapiens, UniProt Q14671 828-1176, C1007K;Q1011V)
In short: as §1

PUM1 PUF domain R1-RRN = PUM1 PUF domain R1-RRN (Homo sapiens, UniProt Q14671 828-1176, S863R;Q867N)
In short: as §1

PUM1 PUF domain R1-YVK = PUM1 PUF domain R1-YVK (Homo sapiens, UniProt Q14671 828-1176, S863Y;R864V;Q867K)
In short: as §1

PUM1 PUF domain R6-TFA = biological target: T1, PUM1 PUF domain R6-TFA (Homo sapiens, UniProt Q14671 828-1176, N1043T;Y1044F;Q1047A)
T1 sequence: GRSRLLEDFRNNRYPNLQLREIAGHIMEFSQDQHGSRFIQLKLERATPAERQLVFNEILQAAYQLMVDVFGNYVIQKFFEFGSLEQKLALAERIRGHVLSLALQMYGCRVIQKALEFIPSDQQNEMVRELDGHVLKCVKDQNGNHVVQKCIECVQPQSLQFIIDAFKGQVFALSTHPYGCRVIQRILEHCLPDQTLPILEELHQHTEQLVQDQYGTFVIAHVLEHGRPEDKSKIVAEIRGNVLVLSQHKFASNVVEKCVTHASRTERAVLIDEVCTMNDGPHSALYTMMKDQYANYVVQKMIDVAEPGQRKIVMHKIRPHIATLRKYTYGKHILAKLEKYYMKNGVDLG
In short: as §1

PUM1 PUF domain R4-RHL = PUM1 PUF domain R4-RHL (Homo sapiens, UniProt Q14671 828-1176, N971R;Q975L)
In short: as §1

PUM1 PUF domain R3-IYD = PUM1 PUF domain R3-IYD (Homo sapiens, UniProt Q14671 828-1176, C935I;R936Y;Q939D)
In short: as §1

PUM1 PUF domain R3-RCW = PUM1 PUF domain R3-RCW (Homo sapiens, UniProt Q14671 828-1176, C935R;R936C;Q939W)
In short: as §1

PUM1 PUF domain R7-RGG = PUM1 PUF domain R7-RGG (Homo sapiens, UniProt Q14671 828-1176, S1079R;N1080G;E1083G)
In short: as §1

PUM1 PUF domain R8-KHC = PUM1 PUF domain R8-KHC (Homo sapiens, UniProt Q14671 828-1176, N1122K;Y1123H;Q1126C)
In short: as §1

## GGCUAGAACUAGUGGAUCCCCCGGCGCCCGGCGGCUCGAGCCCGGGUAAGUGUCAAUAGUCUGCAUGCCGCCGGGCGCCAUGCCUGCAGGUCGACUCUAGAAAACAUG
PUM1 PUF domain R5-HRR
  binding signal: 2.4 log2 enrichment (interaction score)
PUM1 PUF domain R5-KRV
  binding signal: 4.1 log2 enrichment (interaction score)

## GGCUAGAACUAGUGGAUCCCCCGGCGCCCGGCGGCUCGAGCCCGGGUAAGUGUAAAUCGUCUGCAUGCCGCCGGGCGCCAUGCCUGCAGGUCGACUCUAGAAAACAUG
PUM1 PUF domain R1-RRN
  binding signal: 5.26 log2 enrichment (interaction score)
PUM1 PUF domain R1-YVK
  binding signal: 1.62 log2 enrichment (interaction score)

## GGCUAGAACUAGUGGAUCCCCCGGCGCCCGGCGGCUCGAGCCCGGGUAAGUGUAAAUUGUCUGCAUGCCGCCGGGCGCCAUGCCUGCAGGUCGACUCUAGAAAACAUG
PUM1 PUF domain R1-YVK
  binding signal: 2.55 log2 enrichment (interaction score)

## GGCUAGAACUAGUGGAUCCCCCGGCGCCCGGCGGCUCGAGCCCGGGUAAGUGUAAAUAGUCUGCAUGCCGCCGGGCGCCAUGCCUGCAGGUCGACUCUAGAAAACAUG
PUM1 PUF domain R5-HRR
  binding signal: 1.38 log2 enrichment (interaction score)
PUM1 PUF domain R6-TFA
  binding signal: 3.93 log2 enrichment (interaction score)
PUM1 PUF domain R4-RHL
  binding signal: 3.62 log2 enrichment (interaction score)
PUM1 PUF domain R3-IYD
  binding signal: 3.08 log2 enrichment (interaction score)

## GGCUAGAACUAGUGGAUCCCCCGGCGCCCGGCGGCUCGAGCCCGGGUAAGUGUAAGUAGUCUGCAUGCCGCCGGGCGCCAUGCCUGCAGGUCGACUCUAGAAAACAUG
PUM1 PUF domain R3-RCW
  binding signal: 3 log2 enrichment (interaction score)

## GGCUAGAACUAGUGGAUCCCCCGGCGCCCGGCGGCUCGAGCCCGGGUAAGUCUAAAUAGUCUGCAUGCCGCCGGGCGCCAUGCCUGCAGGUCGACUCUAGAAAACAUG
PUM1 PUF domain R7-RGG
  binding signal: 1.37 log2 enrichment (interaction score)

## GGCUAGAACUAGUGGAUCCCCCGGCGCCCGGCGGCUCGAGCCCGGGUAAGUUUAAAUAGUCUGCAUGCCGCCGGGCGCCAUGCCUGCAGGUCGACUCUAGAAAACAUG
PUM1 PUF domain R7-RGG
  binding signal: 3.65 log2 enrichment (interaction score)

## GGCUAGAACUAGUGGAUCCCCCGGCGCCCGGCGGCUCGAGCCCGGGUAAGUGUAAUUAGUCUGCAUGCCGCCGGGCGCCAUGCCUGCAGGUCGACUCUAGAAAACAUG
PUM1 PUF domain R3-RCW
  binding signal: 3.79 log2 enrichment (interaction score)
PUM1 PUF domain R3-IYD
  binding signal: 2.12 log2 enrichment (interaction score)

## GGCUAGAACUAGUGGAUCCCCCGGCGCCCGGCGGCUCGAGCCCGGGUAAGCGUAAAUAGUCUGCAUGCCGCCGGGCGCCAUGCCUGCAGGUCGACUCUAGAAAACAUG
PUM1 PUF domain R8-KHC
  binding signal: 5.19 log2 enrichment (interaction score)

## GGCUAGAACUAGUGGAUCCCCCGGCGCCCGGCGGCUCGAGCCCGGGUAAGUGUAAAUGGUCUGCAUGCCGCCGGGCGCCAUGCCUGCAGGUCGACUCUAGAAAACAUG
PUM1 PUF domain R1-RRN
  binding signal: 2.89 log2 enrichment (interaction score)

## GGCUAGAACUAGUGGAUCCCCCGGCGCCCGGCGGCUCGAGCCCGGGUAAGUGUUAAUAGUCUGCAUGCCGCCGGGCGCCAUGCCUGCAGGUCGACUCUAGAAAACAUG
PUM1 PUF domain R5-HRR
  binding signal: 4.62 log2 enrichment (interaction score)
